The target in assay [1] is Myc proto-oncogene protein (Homo sapiens) (UniProt P01106). As to the kind of experiment: ATG_Myc_CIS: Attagene CIS-FACTORIAL HepG2 Assay for human Myelocytomatosis (Myc) Proto-Oncogene Transcription Factor (AID 2282990). Conditions: HepG2, Attagene cis-reporter transcription factor activity; actives raise or lower the signal. In short, it runs like this:
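Read-out: fluorescent reporter mRNA fragments resolved by capillary electrophoresis after RT-PCR. Human HepG2 liver cells carried transfected cis-element reporter units and were dosed for 24 h. Gain or loss of signal fitted relative to DMSO baseline.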

A short description of assay [2]: ATG_NRF2_ARE_CIS: Attagene CIS-FACTORIAL HepG2 Assay for human Nuclear Factor Erythroid 2 Related Factor 2 (NFR2) response to Antioxidant Response Elements (ARE) (AID 2282992).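 On AC50: reporter mRNA level measured by RT-PCR and capillary electrophoresis fluorescence.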 Conditions: HepG2 Attagene ARE/NRF2 reporter, transcription factor activity; actives raise or lower the signal. The method, boiled down: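 Transient MRTU transfection of HepG2; 24 h compound exposure; TriZol RNA, RT with oligo(dT), PCR, 6-FAM primer extension, HpaI cut, CE. Bidirectional fit vs DMSO.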

Assay [3] can be described thus: ATG_Oct_MLP_CIS: Attagene CIS-FACTORIAL HepG2 Assay for human Octamer-Binding Transcription Factor (Oct) (AID 2282993). The conditions noted are these: HepG2 Attagene cis-factorial Oct reporter, mRNA; actives raise or lower the signal. The method, boiled down:
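Readout is reporter transcript level from RT-PCR with fluorescent primer extension and capillary electrophoresis, fitted in both directions against DMSO. Transfected HepG2 reporter units report endogenous factor activity after 24 h dosing.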

Assay [4] has as its target Cellular tumor antigen p53 (Homo sapiens) (UniProt P04637). As to the kind of experiment: ATG_p53_CIS: Attagene CIS-FACTORIAL HepG2 Assay for human p53 Transcription Factor (AID 2282994). Conditions: HepG2 p53 cis-element reporter, Attagene mRNA; actives raise or lower the signal. The method, boiled down:
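HepG2, transient MRTU transfection (cis promoter elements, endogenous TFs); 24 h dosing; RNA isolation, RT-PCR, 6-FAM primer extension, HpaI digest, CE fluorescence; bidirectional fit vs DMSO.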

A short description of assay [5]: BSK_3C_uPAR: BioMAP Diversity Plus: 3C Assay for Urokinase-type plasminogen activator receptor (uPAR) Biomarker Activity (AID 2282998). Conditions: BioMAP 3C HUVEC, uPAR biomarker ELISA; actives raise or lower the signal. The method, boiled down:
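Cell-surface uPAR on HUVEC (3C system) read by ELISA at 24 h post-treatment, with DMSO as baseline and fitting in both directions. Parallel cultures stained with SRB to flag overt cytotoxicity.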

A short description of assay [6]: BSK_3C_VCAM1: BioMAP Diversity Plus: 3C Assay for Vascular cell adhesion molecule 1 (VCAM1) Biomarker Activity (AID 2282999). The conditions noted are these: BioMAP 3C HUVEC, VCAM1 ELISA, cytokine-stimulated; actives raise or lower the signal. In short, it runs like this:
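Human umbilical vein endothelial cells (3C system), biomarker read by ELISA 24 h after dosing; bidirectional fit against DMSO baseline. Cytotoxicity tracked by SRB total-protein staining in parallel cultures at biomarker time.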
In general terms: An ELISA detects its analyte on a solid surface through an enzyme-linked reagent.

Assay [7] in a line: BSK_4H_Eotaxin3: BioMAP Diversity Plus: 4H Assay for Eotaxin 3 Biomarker Activity (AID 2283000).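 On outcome: CCL26 protein level quantified by ELISA in parallel with SRB cytotoxicity check.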 The conditions noted are these: primary human endothelial cells (HUVEC); actives raise or lower the signal. The method, boiled down:
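ELISA quantitation of CCL26 (Eotaxin-3) protein from chemically dosed human vascular endothelial cells at 24 h; increases and decreases both scored relative to DMSO-treated baseline.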

Assay [8] concerns the target human Peroxisome Proliferator-activated Receptor alpha (PPARa), PPARA (gene 5465) (UniProt Q07869). As to the kind of experiment: ATG_PPARa_TRANS: Attagene TRANS-FACTORIAL HepG2 Assay for human Peroxisome Proliferator-activated Receptor alpha (PPARa) (AID 2283001; active means hit-call score of the fitted dose curve at least 0.9, where 1 is the maximum). The method, boiled down: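 HepG2 cells transiently transfected with multiplexed GAL4-UAS reporters driven by exogenous chimeric NR-Gal4 proteins; reporter mRNA measured after 24 h dosing. Read-out by RT-PCR, 6-FAM labelling, HpaI digestion and capillary electrophoresis; gain of signal versus DMSO.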

In assay [9] the target is human Peroxisome Proliferator-activated Receptor delta (PPARd), PPARD (gene 5467) (UniProt Q03181). As to the kind of experiment: ATG_PPARd_TRANS: Attagene TRANS-FACTORIAL HepG2 Assay for human Peroxisome Proliferator-activated Receptor delta (PPARd) (AID 2283002; active means hit-call score of the fitted dose curve at least 0.9, where 1 is the maximum). The method, boiled down: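 Read-out: reporter mRNA induction, quantified by fluorescent RT-PCR products resolved by capillary electrophoresis. Human HepG2 liver cells carried transiently transfected Gal4-UAS reporter constructs with chimeric NR-Gal4 fusions. Cells were dosed for 24 h; DMSO served as baseline.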

Read-out in assay [10]: Intercellular Adhesion Molecule 1 (ICAM1), ICAM1 (gene 3383)
As to the kind of experiment: BSK_3C_ICAM1: BioMAP Diversity Plus: 3C Assay for Intercellular Adhesion Molecule 1 (ICAM1) Biomarker Activity (AID 2283003). The conditions noted are these: primary human endothelial cells (HUVEC); actives raise or lower the signal. The method, boiled down:
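ICAM-1 levels measured by ELISA after HUVEC cultures in the 3C system had been dosed for 24 h. Gain or loss of signal relative to DMSO was fitted in both directions.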

The target of assay [11] is human Retinoic Acid Receptor beta (RARb), RARB (gene 5915) (UniProt P10826). As to the kind of experiment: ATG_RARb_TRANS: Attagene TRANS-FACTORIAL HepG2 Assay for human Retinoic Acid Receptor beta (AID 2283004; active means hit-call score of the fitted dose curve at least 0.9, where 1 is the maximum). In short, it runs like this: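 Fluorescent capillary-electrophoresis detection of GAL4-UAS reporter mRNA defines the endpoint, with induction over DMSO-treated wells scored as activity. Transiently transfected human hepatoma HepG2 cells expressing exogenous NR–Gal4 proteins are exposed to test chemicals for 24 h.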

Assay [12] concerns the target Retinoic acid receptor alpha (Homo sapiens) (UniProt P10276). As to the kind of experiment: ATG_RARa_TRANS: Attagene TRANS-FACTORIAL HepG2 Assay for human Retinoic Acid Receptor alpha (RARa) (AID 2283005; active means hit-call score of the fitted dose curve at least 0.9, where 1 is the maximum). In short, it runs like this: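 HepG2 transiently transfected with multiplex GAL4-UAS reporter units including a human RARa–GAL4 chimera; 24 h compound exposure. Reporter mRNA quantified by RT-PCR, 6-FAM labeling and capillary electrophoresis; gain of signal versus DMSO.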

A short description of assay [13]: BSK_3C_Proliferation: Cell Proliferation Assessment in the BioMAP Diversity Plus: 3C Assay (AID 2283006).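 On AC50: potency may reflect either rise or fall in cell number versus DMSO.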 Conditions: primary human endothelial cells (HUVEC). The method, boiled down: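 Read-out is total protein by SRB absorbance at 560 nm, taken as a proxy for relative cell number. Primary human umbilical vein endothelium cultured below confluence was dosed for 48 h, TCA-fixed and SRB-stained; curves were fitted bidirectionally versus DMSO.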

Assay [14] deals with Peroxisome proliferator-activated receptor gamma (Homo sapiens) (UniProt P37231). As to the kind of experiment: ATG_PPARg_TRANS: Attagene TRANS-FACTORIAL HepG2 Assay for human Peroxisome Proliferator-activated Receptor-gamma (PPARg) (AID 2283007; active means hit-call score of the fitted dose curve at least 0.9, where 1 is the maximum). In short, it runs like this:
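Chimeric NR-Gal4 transactivation is measured in transiently transfected HepG2 cells by reporter mRNA induction at 24 h. Detection uses RT-PCR with fluorescent labelling and capillary electrophoresis; DMSO defines baseline.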

The target in assay [15] is Nuclear receptor subfamily 1 group I member 2 (Homo sapiens) (UniProt O75469). As to the kind of experiment: ATG_PXR_TRANS: Attagene TRANS-FACTORIAL HepG2 Assay for human Pregnane X Receptor (PXR) (AID 2283008; active means hit-call score of the fitted dose curve at least 0.9, where 1 is the maximum). In short, it runs like this:
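Read-out is fluorescence of labelled reporter cDNA fragments separated by capillary electrophoresis after RT-PCR and HpaI digestion. Source: HepG2 cells carrying PXR-GAL4/UAS reporter constructs, treated 24 h; activity fitted upward relative to DMSO.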

For assay [16], the target named is human Retinoic Acid Receptor gamma (RARg), RARG (gene 5916) (UniProt P13631). As to the kind of experiment: ATG_RARg_TRANS: Attagene TRANS-FACTORIAL HepG2 Assay for human Retinoic Acid Receptor gamma (RARg) (AID 2283009; active means hit-call score of the fitted dose curve at least 0.9, where 1 is the maximum). The method, boiled down:
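Transient transfection of HepG2 with multi-reporter constructs, then 24 h chemical treatment. Total RNA isolated, reverse-transcribed, PCR-amplified, fluorescently labelled and resolved by capillary electrophoresis; activity scored as mRNA induction versus DMSO.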

The target of assay [17] is human RAR-related Orphan Receptor beta (RORb), RORB (gene 6096) (UniProt Q92753). As to the kind of experiment: ATG_RORb_TRANS: Attagene TRANS-FACTORIAL HepG2 Assay for human RAR-related Orphan Receptor beta (RORb) (AID 2283010; active means hit-call score of the fitted dose curve at least 0.9, where 1 is the maximum). In short, it runs like this: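 Readout is reporter-gene mRNA induction, detected as fluorescence after RT-PCR and capillary electrophoresis, fitted for gain of signal against DMSO controls. Transiently transfected HepG2 liver cells carrying GAL4-UAS reporter constructs were treated for 24 hours.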

Assay [18] deals with human RAR-related Orphan Receptor gamma (RORg), RORC (gene 6097) (UniProt P51449). As to the kind of experiment: ATG_RORg_TRANS: Attagene TRANS-FACTORIAL HepG2 Assay for human RAR-related Orphan Receptor gamma (RORg) (AID 2283011; active means hit-call score of the fitted dose curve at least 0.9, where 1 is the maximum). In short, it runs like this:
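Chimeric RORg-Gal4 transactivation in transfected HepG2; 24 h exposure; RT-PCR/capillary electrophoresis readout of reporter mRNA, DMSO baseline.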

Assay [19] is described as follows: BSK_3C_TissueFactor: BioMAP Diversity Plus: 3C Assay for Tissue Factor Biomarker Activity (AID 2282997). Conditions: BioMAP 3C HUVEC, tissue factor biomarker readout; actives raise or lower the signal. In short, it runs like this: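 Endothelial monolayers (human umbilical vein, primary) are dosed, incubated 24 h, and assayed for Tissue Factor by ELISA; DMSO serves as negative control for bidirectional fitting.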

Assay [20] can be described thus: ATG_NF_kB_CIS: Attagene CIS-FACTORIAL HepG2 Assay for human Nuclear Factor Kappa B (NF-kB) (AID 2282991). Conditions: HepG2 Attagene cis-factorial NF-kB reporter mRNA; actives raise or lower the signal. In short, it runs like this:
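DMSO served as negative control and baseline for bidirectional curve fitting. Transiently transfected HepG2 cells were dosed for 24 h, then reporter transcripts were measured by RT-PCR with capillary electrophoresis detection.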

Records with an inconclusive call do not appear. The source made the active and inactive calls. How the source made its calls, unless noted: active means hit-call score of the fitted dose curve at least 0.9, where 1 is the maximum; inactive means score below 0.9.

Sequence of human Peroxisome Proliferator-activated Receptor alpha (PPARa), PPARA (gene 5465) (Q07869 whole entry, looked up, the tested form may be a part): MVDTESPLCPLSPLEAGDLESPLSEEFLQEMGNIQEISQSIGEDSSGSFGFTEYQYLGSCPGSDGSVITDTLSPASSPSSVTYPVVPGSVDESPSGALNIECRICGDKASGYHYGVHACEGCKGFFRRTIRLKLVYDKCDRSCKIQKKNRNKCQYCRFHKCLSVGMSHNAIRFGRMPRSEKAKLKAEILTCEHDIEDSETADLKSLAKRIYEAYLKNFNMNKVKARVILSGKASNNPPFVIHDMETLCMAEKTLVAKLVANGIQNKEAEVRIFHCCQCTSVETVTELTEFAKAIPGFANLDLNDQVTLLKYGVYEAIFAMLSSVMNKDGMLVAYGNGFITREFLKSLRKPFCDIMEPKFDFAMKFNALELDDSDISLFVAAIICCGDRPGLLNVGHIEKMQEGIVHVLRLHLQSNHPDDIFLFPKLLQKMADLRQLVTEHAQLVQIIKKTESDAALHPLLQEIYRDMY
Sequence of human Peroxisome Proliferator-activated Receptor delta (PPARd), PPARD (gene 5467) (Q03181 whole entry, looked up, the tested form may be a part): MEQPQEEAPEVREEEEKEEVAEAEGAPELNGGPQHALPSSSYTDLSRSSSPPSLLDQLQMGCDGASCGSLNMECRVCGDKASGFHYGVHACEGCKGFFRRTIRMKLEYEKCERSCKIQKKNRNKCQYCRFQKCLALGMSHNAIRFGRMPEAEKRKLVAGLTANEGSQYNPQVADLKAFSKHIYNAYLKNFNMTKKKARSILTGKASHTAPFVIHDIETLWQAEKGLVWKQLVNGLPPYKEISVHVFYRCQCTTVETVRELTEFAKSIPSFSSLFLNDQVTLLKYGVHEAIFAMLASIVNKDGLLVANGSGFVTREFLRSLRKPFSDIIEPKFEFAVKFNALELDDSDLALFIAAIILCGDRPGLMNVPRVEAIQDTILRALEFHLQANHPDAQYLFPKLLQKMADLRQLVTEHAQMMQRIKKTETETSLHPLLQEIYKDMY
Sequence of Retinoic acid receptor alpha (Homo sapiens) (P10276 whole entry, looked up, the tested form may be a part): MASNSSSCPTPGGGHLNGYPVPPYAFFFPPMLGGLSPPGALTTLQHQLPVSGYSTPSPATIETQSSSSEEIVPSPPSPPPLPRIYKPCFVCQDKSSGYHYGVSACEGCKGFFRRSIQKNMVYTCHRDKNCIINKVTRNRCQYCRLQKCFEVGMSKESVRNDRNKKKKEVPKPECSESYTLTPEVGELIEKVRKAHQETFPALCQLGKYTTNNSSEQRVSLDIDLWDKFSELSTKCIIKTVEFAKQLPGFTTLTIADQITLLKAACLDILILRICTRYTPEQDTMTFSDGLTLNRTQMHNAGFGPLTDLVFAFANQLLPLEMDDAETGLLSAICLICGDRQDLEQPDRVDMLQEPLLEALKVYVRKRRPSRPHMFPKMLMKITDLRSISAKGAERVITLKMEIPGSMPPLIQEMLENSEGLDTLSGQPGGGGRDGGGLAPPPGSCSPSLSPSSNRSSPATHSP
Sequence of Cellular tumor antigen p53 (Homo sapiens) (P04637 whole entry, looked up): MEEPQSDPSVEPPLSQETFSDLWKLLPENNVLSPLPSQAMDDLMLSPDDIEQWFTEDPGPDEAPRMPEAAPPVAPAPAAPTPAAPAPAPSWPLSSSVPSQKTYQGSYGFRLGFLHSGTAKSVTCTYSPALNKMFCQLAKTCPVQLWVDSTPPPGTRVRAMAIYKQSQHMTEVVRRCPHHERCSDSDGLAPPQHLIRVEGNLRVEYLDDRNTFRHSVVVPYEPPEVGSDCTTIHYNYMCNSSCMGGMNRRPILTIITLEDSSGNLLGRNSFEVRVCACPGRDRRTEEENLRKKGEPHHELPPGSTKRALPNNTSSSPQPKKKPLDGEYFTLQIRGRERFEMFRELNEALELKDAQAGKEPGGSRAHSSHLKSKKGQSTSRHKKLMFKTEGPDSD
Sequence of human Retinoic Acid Receptor beta (RARb), RARB (gene 5915) (P10826 whole entry, looked up, the tested form may be a part): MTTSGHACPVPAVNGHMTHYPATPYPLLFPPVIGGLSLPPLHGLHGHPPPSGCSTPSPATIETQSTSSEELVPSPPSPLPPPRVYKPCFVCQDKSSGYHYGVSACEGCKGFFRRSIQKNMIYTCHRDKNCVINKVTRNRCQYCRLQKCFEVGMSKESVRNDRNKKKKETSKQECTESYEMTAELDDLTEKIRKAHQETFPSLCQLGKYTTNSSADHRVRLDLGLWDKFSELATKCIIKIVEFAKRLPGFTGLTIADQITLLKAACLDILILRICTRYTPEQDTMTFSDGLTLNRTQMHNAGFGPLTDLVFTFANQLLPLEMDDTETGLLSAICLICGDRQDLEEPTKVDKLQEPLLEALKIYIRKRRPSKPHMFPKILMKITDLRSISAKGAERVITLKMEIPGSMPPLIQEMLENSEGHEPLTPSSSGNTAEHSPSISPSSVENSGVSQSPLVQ
Sequence of Peroxisome proliferator-activated receptor gamma (Homo sapiens) (P37231 whole entry, looked up, the tested form may be a part): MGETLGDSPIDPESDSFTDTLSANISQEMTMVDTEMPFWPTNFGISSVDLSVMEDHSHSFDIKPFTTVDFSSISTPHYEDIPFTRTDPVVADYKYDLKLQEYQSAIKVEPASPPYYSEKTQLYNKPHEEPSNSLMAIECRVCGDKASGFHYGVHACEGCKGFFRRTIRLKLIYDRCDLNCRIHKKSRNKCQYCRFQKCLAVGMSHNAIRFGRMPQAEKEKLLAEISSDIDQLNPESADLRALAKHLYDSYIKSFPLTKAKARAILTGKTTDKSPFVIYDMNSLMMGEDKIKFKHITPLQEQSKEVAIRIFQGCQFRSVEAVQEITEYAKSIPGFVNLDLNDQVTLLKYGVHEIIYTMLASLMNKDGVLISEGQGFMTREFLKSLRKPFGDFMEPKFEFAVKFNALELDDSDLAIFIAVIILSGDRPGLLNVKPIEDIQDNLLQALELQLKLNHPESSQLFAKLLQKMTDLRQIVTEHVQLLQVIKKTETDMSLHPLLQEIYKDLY
Sequence of human RAR-related Orphan Receptor gamma (RORg), RORC (gene 6097) (P51449 whole entry, looked up, the tested form may be a part): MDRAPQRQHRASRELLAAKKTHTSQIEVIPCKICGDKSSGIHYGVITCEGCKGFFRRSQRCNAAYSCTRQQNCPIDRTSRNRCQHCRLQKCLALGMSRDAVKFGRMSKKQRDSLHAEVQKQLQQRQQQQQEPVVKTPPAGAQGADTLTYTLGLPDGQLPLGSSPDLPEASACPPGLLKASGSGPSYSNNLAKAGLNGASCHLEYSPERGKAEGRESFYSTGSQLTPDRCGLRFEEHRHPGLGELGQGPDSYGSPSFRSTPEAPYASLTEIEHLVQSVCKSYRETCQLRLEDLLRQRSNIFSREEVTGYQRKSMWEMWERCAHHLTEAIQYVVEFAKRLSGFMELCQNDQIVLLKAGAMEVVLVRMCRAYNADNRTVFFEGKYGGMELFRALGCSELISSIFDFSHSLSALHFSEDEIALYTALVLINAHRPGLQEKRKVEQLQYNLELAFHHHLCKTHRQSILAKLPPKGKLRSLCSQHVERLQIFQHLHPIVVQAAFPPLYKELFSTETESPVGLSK
Sequence of Myc proto-oncogene protein (Homo sapiens) (P01106 whole entry, looked up, the tested form may be a part): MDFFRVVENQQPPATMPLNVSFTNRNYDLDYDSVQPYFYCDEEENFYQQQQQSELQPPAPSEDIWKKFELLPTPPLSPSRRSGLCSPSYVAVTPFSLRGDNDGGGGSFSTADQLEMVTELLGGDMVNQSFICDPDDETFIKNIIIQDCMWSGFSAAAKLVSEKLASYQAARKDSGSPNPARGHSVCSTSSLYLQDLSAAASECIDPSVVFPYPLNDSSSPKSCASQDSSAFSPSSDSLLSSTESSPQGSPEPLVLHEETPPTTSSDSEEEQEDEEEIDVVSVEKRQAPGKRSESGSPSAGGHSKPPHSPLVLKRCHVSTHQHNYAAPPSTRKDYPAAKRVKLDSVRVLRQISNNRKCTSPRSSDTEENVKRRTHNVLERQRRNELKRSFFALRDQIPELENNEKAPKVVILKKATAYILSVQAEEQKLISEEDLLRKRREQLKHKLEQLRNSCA
Sequence of Nuclear receptor subfamily 1 group I member 2 (Homo sapiens) (O75469 whole entry, looked up, the tested form may be a part): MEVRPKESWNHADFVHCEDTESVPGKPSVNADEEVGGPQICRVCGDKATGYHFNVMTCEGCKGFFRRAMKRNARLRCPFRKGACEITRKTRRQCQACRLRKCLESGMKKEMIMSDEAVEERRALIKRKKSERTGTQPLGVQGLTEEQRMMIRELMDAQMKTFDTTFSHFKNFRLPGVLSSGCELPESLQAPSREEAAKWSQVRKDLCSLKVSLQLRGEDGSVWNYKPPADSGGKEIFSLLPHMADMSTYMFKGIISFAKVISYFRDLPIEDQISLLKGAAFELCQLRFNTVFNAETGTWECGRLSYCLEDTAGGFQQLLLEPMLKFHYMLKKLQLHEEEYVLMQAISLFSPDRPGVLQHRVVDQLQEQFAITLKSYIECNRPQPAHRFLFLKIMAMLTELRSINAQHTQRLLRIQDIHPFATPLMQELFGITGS
Sequence of human Retinoic Acid Receptor gamma (RARg), RARG (gene 5916) (P13631 whole entry, looked up): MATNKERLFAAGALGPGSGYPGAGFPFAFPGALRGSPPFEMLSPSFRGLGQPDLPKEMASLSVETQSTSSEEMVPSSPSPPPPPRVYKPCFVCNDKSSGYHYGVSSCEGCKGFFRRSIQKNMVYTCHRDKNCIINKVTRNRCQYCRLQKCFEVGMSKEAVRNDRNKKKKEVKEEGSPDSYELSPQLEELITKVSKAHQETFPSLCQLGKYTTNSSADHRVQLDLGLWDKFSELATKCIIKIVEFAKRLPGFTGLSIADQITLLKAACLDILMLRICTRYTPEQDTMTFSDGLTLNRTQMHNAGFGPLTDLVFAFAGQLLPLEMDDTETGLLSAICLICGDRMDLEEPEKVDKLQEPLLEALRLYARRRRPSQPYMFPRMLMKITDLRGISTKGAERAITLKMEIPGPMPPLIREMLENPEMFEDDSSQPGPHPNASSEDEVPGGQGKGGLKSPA

As for `OB(O)O`, the call in [1], in [2], in assay [3], in [4], in assay [5] and in assay [6] was inactive. Further, the result in assay [7], in assay [8], in assay [9], in [10], in assay [11] and in [12] was inactive. Moreover, the result in assay [13], in assay [14], in [15], in [16], in [17] and in [18] was inactive.

Turning to `S=C([S-])NCCNC(=S)[S-].[Mn+2]`, the result in [1], in assay [2], in [3], in [5], in assay [6] and in assay [8] was inactive. For the same compound, the result in assay [10], in assay [14] and in [17] was inactive. In addition, in assay [7], the AC50 (usually the concentration giving half of the maximal activity seen) was 26.8 µM (active).

For the compound `C#CCOC(=O)[C@@H](C)Oc1ccc(Oc2ncc(Cl)cc2F)cc1`, the compound was classed as inactive in assay [1], in assay [2], in assay [3], in assay [4], in assay [19] and in [5]. The outcome in [6], in assay [7], in assay [8], in [9], in assay [10] and in assay [13] was inactive. The compound was called inactive in assay [14], in [16], in assay [17] and in [18].

As for `COCCO`, the call in [1], in assay [2], in assay [3], in assay [4], in assay [5] and in assay [6] was inactive. The result in [7], in assay [8], in [10], in [11], in assay [12] and in assay [13] was inactive. The call in assay [14], in assay [15], in assay [16], in assay [17] and in assay [18] was inactive.

In the case of `CCN(CC)C(=O)c1cccc(C)c1`, the result in assay [1], in assay [2], in [3], in assay [19], in [5] and in assay [6] was inactive. The outcome in [7], in assay [8], in assay [9], in assay [10], in assay [11] and in assay [12] was inactive. The outcome in assay [13], in assay [14], in [15], in [16] and in assay [18] was inactive.

`COC(=O)c1ccc(I)cc1S(=O)(=O)NC(=O)Nc1nc(C)nc(OC)n1`: the compound was classed as inactive in assay [1], in assay [2], in [3], in assay [4], in assay [19] and in assay [5]. Further, the result in assay [6], in assay [7], in [8], in [10], in [13] and in [14] was inactive.

For the compound `C[C@]12CC[C@@H]3c4ccc(O)cc4C[C@@H](CCCCCCCCCS(=O)CCCC(F)(F)C(F)(F)F)[C@H]3[C@@H]1CC[C@@H]2O` (some centres not stated), the compound was classed as inactive in assay [1], in assay [20], in [2], in assay [3], in [4] and in [5]. Moreover, the result in assay [6], in assay [7], in [9], in [10], in assay [11] and in assay [14] was inactive. Moreover, the compound was called inactive in assay [17] and in assay [18]. Also, the concentration at half-maximal activity (AC50) in assay [13] is 2.05 µM (active); in assay [15] it was 494 nM (active) [middle of 4 runs].

For the compound `CCC(O)=C1C(=O)CC(C(=O)O)CC1=O` (configuration not stated), the compound was called inactive in assay [1], in assay [20], in assay [3], in [4], in [5] and in assay [6]. In addition, the result in assay [7], in assay [10], in assay [11], in [12], in [13] and in assay [16] was inactive. Also, the call in assay [17] and in assay [18] was inactive. Further, the concentration at half-maximal activity (AC50) in [2] was 35.6 µM (active); in assay [14] it was 22.3 µM (active).
